What was measured:
Assay in all cases: PBM binding z-score (relative to random genomic background probes); higher = stronger binding; sequences stand for … in GC…GCGATTGACAGCGTAGAATGAAGG
[1] = tested on: FXR:RXRa (NR concentration 270 nM, RXRa partner concentration 90 nM)
In short: (§1)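 Binding buffer was PBS pH 7.4 with 2% milk, 0.02% Triton X-100, 1 mM DTT, 0.2 mg/mL BSA and 0.4 mg/ml salmon testes DNA. In it, ligand-free nuclear receptor dimers were incubated 1 h on custom Agilent 4×180K protein-binding microarrays carrying double-stranded probes. Antibodies against each partner (one per run) detected binding, and z-scores were calculated against random background probes after regression normalization of scanned fluorescence.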

[2] = tested on: LXRa:RXRa (NR concentration 270 nM, RXRa partner concentration 90 nM)
In short: as §1

[3] = tested on: LXRa homodimer (NR concentration 270 nM)
In short: as §1

[4] = tested on: LXRb:RXRa (NR concentration 270 nM, RXRa partner concentration 90 nM)
In short: as §1

[5] = tested on: LXRb homodimer (NR concentration 270 nM)
In short: as §1

[6] = tested on: PPARa:RXRa (NR concentration 270 nM, RXRa partner concentration 90 nM)
In short: as §1

[7] = tested on: PPARg:RXRa (NR concentration 180 nM, RXRa partner concentration 90 nM)
In short: as §1

[8] = tested on: PPARg:RXRa 270nM:90nM, anti-RXR (NR concentration 270 nM, RXRa partner concentration 90 nM)
In short: as §1

[9] = tested on: PPARg:RXRa 30nM:10nM, anti-RXR (NR concentration 30 nM, RXRa partner concentration 10 nM)
In short: as §1

[10] = tested on: PPARg:RXRa 90nM:30nM, anti-RXR (NR concentration 90 nM, RXRa partner concentration 30 nM)
In short: as §1

| Sequence | PBM binding z-score [1] | PBM binding z-score [2] | PBM binding z-score [3] | PBM binding z-score [4] | PBM binding z-score [5] | PBM binding z-score [6] | PBM binding z-score [7] | PBM binding z-score [8] | PBM binding z-score [9] | PBM binding z-score [10] |
| --- | --- | --- | --- | --- | --- | --- | --- | --- | --- | --- |
| ACTAGCAGGCCAAGGGTCACGCAAGATTAGTCCG | 3.81 | 3.6 | 0.279 | 3.53 | -0.566 | 5.24 | 9.04 | 7.85 | 7.41 | 7.99 |
| GGAACGAGGGCAACGTTGATAGCATCTGTCGACG | 0.32 | 0.21 | -0.371 | 0.0442 | -0.855 | 1.59 | 1.9 | 1.95 | 0.134 | 1.2 |
| GGAACGAGGGCAATGTTGATAGCATCTGTCGACG | 0.66 | 0.337 | -0.33 | 0.395 | -0.557 | 1.66 | 1.4 | 1.49 | 0.128 | 0.931 |
| ATCTCTAGGTAAACATAGTTCAGTGAATGCAAAT | 0.367 | 4.22 | 0.983 | 1.07 | 0.728 | 0.819 | 1.12 | 1.07 | 0.499 | 0.945 |
| CCTAGCAGGCCAATCTGAGTCACTCAAGGCTTGA | -0.524 | -0.573 | -0.759 | -0.644 | -0.64 | -0.513 | -0.183 | -0.961 | -0.966 | -1.25 |
| TCTTGTCGATCAAGCAGGTTAAGAAAGCCTGAGT | -0.117 | 0.258 | -0.542 | 0.373 | -0.662 | 0.754 | -0.443 | 1.21 | 2.65 | 1.95 |
| ATATGTAGGTTAAGGGTCGTTCAGGTTGGTTCGC | 2.74 | 2.85 | 1.23 | 2.85 | 0.845 | 6.01 | 10.9 | 9.42 | 10.4 | 11 |
| CCTATTAGTTGACCATAAGGTCAACCGAAGCTCG | 4.88 | 4 | 3.35 | 3.83 | 1.73 | 4.06 | 1.48 | 3.02 | 1.42 | 2.61 |
| GGAACGAGGGCCAGTTGATAGCAGAGTTTGATGG | -0.532 | -0.8 | -0.645 | -1.21 | -0.96 | -0.53 | 0.258 | -0.67 | -0.491 | -0.758 |
| CCTACTGGGCCAAGAAGGTCATTGATGCCGATAA | 1.94 | 2.35 | 0.897 | 2.47 | -0.675 | 3.5 | 2.17 | 2.94 | 0.664 | 1.87 |
| CAAACTAGGTCATGAAAGGTCAAAGTCGAATGAC | 7.56 | 8.15 | 8.41 | 7.23 | 2.86 | 6.78 | 9.71 | 8.12 | 6.46 | 8.38 |
| GGAACGAGGGCAAAGTTGATAGGATCTGTCGACG | 1.38 | 1.05 | -0.433 | 0.86 | -0.537 | 4.22 | 6.9 | 6.73 | 5.71 | 6.95 |

From the supplement of paper PMC6555819
